# The campaign covered roughly 5,500 compounds. About 2,000 (36%) were called active. Another 18% or so got no clear call; they are omitted. This is one part of the list. A number with no mark means an inactive call. Cut-off read from the data, not from the text of the source: active = normalized growth mostly below about 0.91 (no sharp cut-off); inconclusive = no clear call, values can overlap the other calls; inactive = mostly above about 0.92.
# Assay: chemical genetic growth profiling, strain panel (AID 1159580);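 note: tested at 20 µM; growth read once vehicle control cultures reached saturation at 30 °C; 1 = growth at the plate median or of vehicle wells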
# Conditions: growth OD
compound,measurement,setting,value
CC1=C2C(=CO[C@H](C)[C@H]2C)C(=O)C(C(=O)O)=C1O,normalized growth,"S. cerevisiae deletion strains, locus YJR066W, strain TOR1, stronger effect = lower value",0.799 (active)
same,normalized growth,"S. cerevisiae deletion strains, locus YKL009W, strain mrt4, stronger effect = lower value",0.936
same,normalized growth,"S. cerevisiae deletion strains, locus YKL068W, stronger effect = lower value",0.972
same,normalized growth,"S. cerevisiae deletion strains, locus YKL085W, strain MDH1 (second series), stronger effect = lower value",0.943
same,normalized growth,"S. cerevisiae deletion strains, locus YKL085W, strain MDH1, stronger effect = lower value",0.943
same,normalized growth,"S. cerevisiae deletion strains, locus YKL160W, strain elf1, stronger effect = lower value",0.95
same,normalized growth,"S. cerevisiae deletion strains, locus YKL190W, strain CNB1, stronger effect = lower value",0.979
same,normalized growth,"S. cerevisiae deletion strains, locus YKR001C, strain vps1, stronger effect = lower value",1
same,normalized growth,"S. cerevisiae deletion strains, locus YKR026C, strain gcn3, stronger effect = lower value",0.979
same,normalized growth,"S. cerevisiae deletion strains, locus YKR091W, strain srl3, stronger effect = lower value",0.986
same,normalized growth,"S. cerevisiae deletion strains, locus YLL001W, strain dnm1, stronger effect = lower value",1
same,normalized growth,"S. cerevisiae deletion strains, locus YLL026W, stronger effect = lower value",0.976
same,normalized growth,"S. cerevisiae deletion strains, locus YLL041C, strain sdh2, stronger effect = lower value",0.98
same,normalized growth,"S. cerevisiae deletion strains, locus YLR027C, strain aat2, stronger effect = lower value",0.981
same,normalized growth,"S. cerevisiae deletion strains, locus YLR039C, strain RIC1, stronger effect = lower value",0.92
same,normalized growth,"S. cerevisiae deletion strains, locus YLR058C, strain SHM2, stronger effect = lower value",0.985
same,normalized growth,"S. cerevisiae deletion strains, locus YLR102C, strain apc9, stronger effect = lower value",0.979
same,normalized growth,"S. cerevisiae deletion strains, locus YLR113W, strain HOG1, stronger effect = lower value",0.709 (active)
same,normalized growth,"S. cerevisiae deletion strains, locus YLR221C, strain rsa3, stronger effect = lower value",0.971
same,normalized growth,"S. cerevisiae deletion strains, locus YLR258W, strain gsy2, stronger effect = lower value",0.96
same,normalized growth,"S. cerevisiae deletion strains, locus YLR262C, strain YPT6 (second series), stronger effect = lower value",0.891
same,normalized growth,"S. cerevisiae deletion strains, locus YLR262C, strain YPT6, stronger effect = lower value",0.918
same,normalized growth,"S. cerevisiae deletion strains, locus YLR268W, strain sec22, stronger effect = lower value",0.974
same,normalized growth,"S. cerevisiae deletion strains, locus YLR320W, strain mms22, stronger effect = lower value",0.94
same,normalized growth,"S. cerevisiae deletion strains, locus YLR330W, strain CHS5, stronger effect = lower value",0.98
same,normalized growth,"S. cerevisiae deletion strains, locus YLR342W, strain FKS1 (second series), stronger effect = lower value",0.931
same,normalized growth,"S. cerevisiae deletion strains, locus YLR342W, strain FKS1, stronger effect = lower value",0.954
same,normalized growth,"S. cerevisiae deletion strains, locus YLR357W, strain rsc2, stronger effect = lower value",1.01
same,normalized growth,"S. cerevisiae deletion strains, locus YLR370C, strain arc18, stronger effect = lower value",0.972
same,normalized growth,"S. cerevisiae deletion strains, locus YLR371W, strain rom2, stronger effect = lower value",1.01
same,normalized growth,"S. cerevisiae deletion strains, locus YLR384C, strain iki3, stronger effect = lower value",0.979
same,normalized growth,"S. cerevisiae deletion strains, locus YLR418C, strain cdc73, stronger effect = lower value",0.95
same,normalized growth,"S. cerevisiae deletion strains, locus YML016C, strain PPZ1, stronger effect = lower value",0.976
same,normalized growth,"S. cerevisiae deletion strains, locus YML032C, strain rad52, stronger effect = lower value",0.984
same,normalized growth,"S. cerevisiae deletion strains, locus YML120C, strain ndi1, stronger effect = lower value",0.975
same,normalized growth,"S. cerevisiae deletion strains, locus YML124C, strain tub3, stronger effect = lower value",0.964
same,normalized growth,"S. cerevisiae deletion strains, locus YMR058W, strain fet3, stronger effect = lower value",1
same,normalized growth,"S. cerevisiae deletion strains, locus YMR078C, strain ctf18, stronger effect = lower value",0.984
same,normalized growth,"S. cerevisiae deletion strains, locus YMR125W, strain sto1, stronger effect = lower value",0.996
same,normalized growth,"S. cerevisiae deletion strains, locus YMR129W, stronger effect = lower value",0.973
same,normalized growth,"S. cerevisiae deletion strains, locus YMR205C, strain PFK2, stronger effect = lower value",0.937
same,normalized growth,"S. cerevisiae deletion strains, locus YMR223W, strain ubp8, stronger effect = lower value",0.997
same,normalized growth,"S. cerevisiae deletion strains, locus YMR231W, strain pep5, stronger effect = lower value",0.981
same,normalized growth,"S. cerevisiae deletion strains, locus YMR307W, strain GAS1, stronger effect = lower value",0.85
same,normalized growth,"S. cerevisiae deletion strains, locus YNL067W, strain RPL9B, stronger effect = lower value",0.997
same,normalized growth,"S. cerevisiae deletion strains, locus YNL071W, strain lat1, stronger effect = lower value",0.981
same,normalized growth,"S. cerevisiae deletion strains, locus YNL128W, strain TEP1, stronger effect = lower value",1.01
same,normalized growth,"S. cerevisiae deletion strains, locus YNL153C, strain GIM3, stronger effect = lower value",0.988
same,normalized growth,"S. cerevisiae deletion strains, locus YNL183C, strain NPR1, stronger effect = lower value",0.82 (active)
same,normalized growth,"S. cerevisiae deletion strains, locus YNL209W, strain ssb2, stronger effect = lower value",0.977
same,normalized growth,"S. cerevisiae deletion strains, locus YNL233W, strain BNI4, stronger effect = lower value",1
same,normalized growth,"S. cerevisiae deletion strains, locus YNL248C, strain rpa49, stronger effect = lower value",1.01
same,normalized growth,"S. cerevisiae deletion strains, locus YNL250W, strain rad50, stronger effect = lower value",0.979
same,normalized growth,"S. cerevisiae deletion strains, locus YNL271C, strain bni1, stronger effect = lower value",0.978
same,normalized growth,"S. cerevisiae deletion strains, locus YNL298W, strain CLA4, stronger effect = lower value",0.956
same,normalized growth,"S. cerevisiae deletion strains, locus YNL307C, strain MCK1, stronger effect = lower value",0.985
same,normalized growth,"S. cerevisiae deletion strains, locus YNL322C, strain KRE1 (second series), stronger effect = lower value",0.965
same,normalized growth,"S. cerevisiae deletion strains, locus YNL322C, strain KRE1, stronger effect = lower value",0.968
same,normalized growth,"S. cerevisiae deletion strains, locus YNR049C, strain mso1, stronger effect = lower value",0.988
same,normalized growth,"S. cerevisiae deletion strains, locus YNR052C, strain pop2, stronger effect = lower value",0.997
same,normalized growth,"S. cerevisiae deletion strains, locus YOL012C, strain htz1",1.44
same,normalized growth,"S. cerevisiae deletion strains, locus YOL147C, strain pex11, stronger effect = lower value",0.977
same,normalized growth,"S. cerevisiae deletion strains, locus YOR001W, strain rrp6, stronger effect = lower value",0.972
same,normalized growth,"S. cerevisiae deletion strains, locus YOR061W, strain CKA2, stronger effect = lower value",0.983
same,normalized growth,"S. cerevisiae deletion strains, locus YOR069W, strain VPS5, stronger effect = lower value",0.973
same,normalized growth,"S. cerevisiae deletion strains, locus YOR070C, strain gyp1, stronger effect = lower value",0.974
same,normalized growth,"S. cerevisiae deletion strains, locus YOR080W, strain dia2, stronger effect = lower value",0.972
same,normalized growth,"S. cerevisiae deletion strains, locus YOR083W, strain WHI5, stronger effect = lower value",1
same,normalized growth,"S. cerevisiae deletion strains, locus YOR106W, strain vam3, stronger effect = lower value",1
same,normalized growth,"S. cerevisiae deletion strains, locus YOR136W, strain idh2, stronger effect = lower value",0.985
same,normalized growth,"S. cerevisiae deletion strains, locus YOR144C, strain elg1, stronger effect = lower value",0.981
same,normalized growth,"S. cerevisiae deletion strains, locus YOR184W, strain ser1, stronger effect = lower value",0.989
same,normalized growth,"S. cerevisiae deletion strains, locus YOR231W, strain MKK1, stronger effect = lower value",0.809 (active)
same,normalized growth,"S. cerevisiae deletion strains, locus YOR265W, strain rbl2, stronger effect = lower value",0.967
same,normalized growth,"S. cerevisiae deletion strains, locus YOR270C, strain vph1, stronger effect = lower value",1
same,normalized growth,"S. cerevisiae deletion strains, locus YOR290C, strain snf2, stronger effect = lower value",0.969
same,normalized growth,"S. cerevisiae deletion strains, locus YOR316C, strain cot1, stronger effect = lower value",0.972
same,normalized growth,"S. cerevisiae deletion strains, locus YPL051W, strain arl3, stronger effect = lower value",0.967
same,normalized growth,"S. cerevisiae deletion strains, locus YPL078C, strain atp4, stronger effect = lower value",0.993
same,normalized growth,"S. cerevisiae deletion strains, locus YPL106C, strain sse1, stronger effect = lower value",0.933
same,normalized growth,"S. cerevisiae deletion strains, locus YPL240C, strain hsp82, stronger effect = lower value",0.978
same,normalized growth,"S. cerevisiae deletion strains, locus YPL241C, strain CIN2, stronger effect = lower value",0.971
same,normalized growth,"S. cerevisiae deletion strains, locus YPL256C, strain CLN2, stronger effect = lower value",0.838
same,normalized growth,"S. cerevisiae deletion strains, locus YPR119W, strain clb2, stronger effect = lower value",0.965
same,normalized growth,"S. cerevisiae deletion strains, locus YPR141C, strain kar3, stronger effect = lower value",0.957
same,normalized growth,"S. cerevisiae deletion strains, locus YPR163C, strain tif3, stronger effect = lower value",1.01
same,normalized growth,"S. cerevisiae deletion strains, locus YPR167C, strain met16, stronger effect = lower value",0.987
same,normalized growth,"S. cerevisiae deletion strains, strain wtn01, stronger effect = lower value",0.956
same,normalized growth,"S. cerevisiae strains, strain wild type, stronger effect = lower value",0.974

# — PubChem BioAssay AID1159580 (chemical genetic matrix, 2015)
